The text below walks through data of PubChem BioAssay (NCI).

The structures appear in SMILES notation. Compounds without any hit were thinned out: in the full panel of roughly 83,000, 20% have a hit.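 Negative percent growth values reflect cell death: -40 means 40% of the cells present at the start died, and -100 means all died.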 Unmarked numbers belong to inactive results. Calls of active or inactive are those of the source.

For this test, the system named is BT-549 breast. The test is described as follows: NCI-60 one-dose screen, 48 h (100 = growth as untreated, 0 = no growth, -100 = all killed). To be noted: 10 µM. On the procedure:
Growth inhibition of the BT-549 human tumor cell line is measured as a screen for anti-cancer activity. Cells are grown in 96 well plates and exposed to the test compound for 48 hours. Compounds are tested at a single concentration, which is 10^-5 M for most compounds. The reported endpoint is percent growth (GI% or GIPRCNT), where numbers from 0 - 100% represent growth inhibition, and numbers from -100% - 0 represent cell death. For example, a value of 40 represents 60% growth inhibition. A value of 0 means no net growth occurred over the course of the experiment. A value of -40 indicates 40% of cells at the beginning of the experiment died by the end of the experiment. A value of -100 means all cells are dead at the end of the experiment.
NCI-60 Human Tumor Cell Lines Screen was performed using the standard one-dose NCI protocol, which is described in more detail at https://dtp.cancer.gov/discovery_development/nci-60/default.htm.
Compounds with GIPRCNT values below 10 were considered active. Activity score was based on GIPRCNT using the following formula: […]
Score is 0 for GIPRCNT values of 100 or above, 50 for GIPRCNT values of 0, and 100 for GIPRCNT values of -100.
As to `O=C(Nc1ccccc1)Nc1nc2ccccc2s1`, the growth was 89.6%. For `O=C(Nc1cccc(C(F)(F)F)c1)c1cncc(C#Cc2cnc3cccnn23)c1`, the growth was 15.4%. Take `N#Cc1ccc(-c2nn(-c3ccc(C(=O)O)cc3)cc2CNc2ccc(Oc3ccccc3)cc2)cc1`: the growth was -5.49% (active). Regarding `Cc1cc(C)nc(SCC(=O)Nc2ccc(S(N)(=O)=O)cc2)n1`, the growth was 132%.

Turning to `O=C(Cn1cc(CSc2nnc3oc4ccccc4n23)nn1)Nc1ccc(Br)cc1`, the growth is 92.1%.

Consider `Cc1ccc(-c2nc(Nc3ccc(S(N)(=O)=O)cc3)c3ccccc3n2)cc1`, for which the growth was 75.7%. On to `OCc1[nH]nc2cc(Nc3ncc4ccc(Br)c(OC5CCC(O)CC5)c4n3)ccc12` (stereo not given), for which the growth was -42.5% (active). As for `O=C(CSc1nnc(-c2ccc3nc(-c4ccc(Cl)cc4)[nH]c3c2)o1)Nc1ccc(Br)cc1`, the figure is -69.8% (active); as for `O=C1NC(=NC23CC4CC(CC(C4)C2)C3)N/C1=C\c1ccc2ncoc2c1`, -20.6% (active). As to `O=C(Nc1cccc([N+](=O)[O-])c1)Nc1cccc([N+](=O)[O-])c1`, the growth is 67.1%. As for `O=C(Nc1ccc(Cl)c([N+](=O)[O-])c1)Nc1ccc(Cl)c([N+](=O)[O-])c1`, the growth was -11.6% (active).

With `CC(=O)OC[C@@]1(C)C2CC[C@]3(C)C(CC=C4C5CC(C)(C)CC[C@]5(C(=O)Nc5ccccc5)CC[C@]43C)[C@@]2(C)C[C@@H](OC(C)=O)[C@@H]1OC(C)=O` (stereo not given in full), the growth is 47.7%. As to `O=C(NO)c1ccc(Cn2ccc3c(Nc4ccccc4)ncnc32)cc1`, the growth was 27.4%. For `Cc1cccc(NC(=O)CSc2nc3ccc(F)cc3c(=O)n2-c2ccc(Cl)cc2)c1C`, the growth is 32%.

As for `O=C(/C=C/Nc1ccc(F)cc1F)c1ccc2c(c1)Nc1ccccc1S2`, the growth was 85.7%. As for `Cc1ccc(C(C)C)cc1NC(=O)c1ccccc1O`, the figure is -2.14% (active).

Regarding `Cc1noc2c(Cc3ccc([N+](=O)[O-])cc3)nn(CC(=O)N/N=C/c3ccc(Cl)cc3)c(=O)c12`, the growth was 56%. Consider `N[C@@H](CSSC[C@H](N)C(=O)Nc1ccc(OCC2CCCC2)cc1)C(=O)Nc1ccc(OCC2CCCC2)cc1`, for which the growth was -63.5% (active). As to `COc1ccc(-c2ccc(SCC(=O)Nc3ccc(C#N)cc3)nn2)cc1`, the growth is 88.6%. Regarding `Clc1cccc(N/N=C/c2c[nH]c3ccccc23)n1`, the growth is 3.11% (active). For the compound `O=C(Nc1ccc(I)cc1F)c1cc(-c2ccc(F)cc2F)ccc1O`, the growth was -12.5% (active). Consider `O=C(NCCCCC(c1ccc(F)cc1)c1ccc(F)cc1)NCCCc1cccnc1`, for which the growth was -16.4% (active). As for `COc1ccc2c3nc4cc(C)c(C)cc4nc3n(CCN(C)C)c2c1`, the growth was 39.4%. As to `CC1=C2C(=C[C@@](C)(COCOCCCl)[C@@H]2O)C(=O)[C@](C)(O)C12CC2`, the growth is -81.2% (active). On to `O=C(c1ccc(O)cc1)C1[C@H](c2ccc(Br)cc2)[C@@H](c2ccccc2)NC12C(=O)Nc1ccccc12` (stereo not given in full), for which the growth was 116%.

Take `Nc1cccnc1/C=N/NC(=S)NCCNC(=O)c1ccc(-n2nc(-c3ccccc3O)nc2-c2ccccc2O)cc1`: the growth was -5.4% (active). Take `N#Cc1c(-c2ccc(F)cc2)nc(SCc2ccc([N+](=O)[O-])cc2)nc1N1CCOCC1`: the growth was 58.5%.

On to `Cc1ccc(C(=O)N/C(=C2/OCCN2C)[P+](c2ccccc2)(c2ccccc2)c2ccccc2)cc1`, for which the growth is 86.8%. Consider `CC1(C)CC[C@]2(C(=O)N3CCOCC3)CC[C@]3(C)C(=CC[C@@H]4[C@@]5(C)CC[C@H](NCO)C(C)(C)[C@@H]5CC[C@]43C)[C@H]2C1`, for which the growth is -92.2% (active). Take `COc1cccc(-c2ccnc(/N=C(\N)Nc3ccc(S(=O)(=O)Nc4nc(C)cc(C)n4)cc3)n2)c1`: the growth was 111%. On to `C=C[C@H]1[C@H](O[C@@H]2OC(CO)[C@@H](O)[C@H](O)C2OC(=O)c2c(O)cc(O)cc2-c2cccc(O)c2)OC=C2C(=O)OCC[C@H]21` (stereo not given in full), for which the growth is 94.8%. On to `O=S(=O)(c1ccc(Cl)cc1)c1nc(-c2ccccc2)oc1S(=O)(=O)c1ccc(Cl)cc1`, for which the growth is 142%. With `O=C(Nc1ccc(Cl)c(C(F)(F)F)c1)c1cncc(C#Cc2cnc3ccc(N4CCOCC4)nn23)c1`, the growth is -14.9% (active). Turning to `O=C(c1ccc(Cl)cc1)C1[C@H](c2ccc(Br)cc2)[C@@H](c2ccccc2)NC12C(=O)Nc1ccc(Cl)cc12` (stereo not given in full), the growth is -57.1% (active). As for `O=c1[nH]c2ccccc2cc1CSc1ccc(Nc2nccc(-c3ccc(Cl)cc3)n2)cc1`, the figure is -5.03% (active). `CC1(C)[C@@H](NCO)CC[C@]2(C)[C@H]3C(=O)C=C4[C@@H]5C[C@](C)(CO)CC[C@]5(C)CC[C@@]4(C)[C@]3(C)CC[C@@H]12`: the growth was 81.8%. Consider `N#C/C(=C\c1ccc(N(c2ccccc2)c2ccccc2)cc1)C(N)=O`, for which the growth was 69.6%. With `O=C(Cc1ccc2c(c1)CN(C1CCC(=O)NC1=O)C2=O)NCc1cccc2ccccc12` (stereo not given), the growth is -52.8% (active).

On to `O=C(CNc1nc(-c2ccccc2)cs1)Nc1ccc(Br)cc1`, for which the growth was -61.2% (active). In the case of `COc1ccc2[nH]cc(/C=N/Nc3cccc(Cl)n3)c2c1`, the growth was 12.1%.
